# Compound activity as filed in PubChem BioAssay.
# Shown are actives, neighbours in structure and some others; about 0.48% of the full set was active somewhere.
# SRC3 inh: human NCOA3 inhibition. AID 588352. HEK293 GAL4-SRC3 luciferase reporter, luminescence. inhibition, % at 3.6 µM. 360,000 tested, 0.17% active. Q9Y6Q9;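 active means inhibition above a per-campaign cutoff, the mean of all compounds plus 3 SD, cut at about 60% in these data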;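 further: higher means less SRC3-driven luciferase light from the GAL4 reporter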
# LGR2 antag: Drosophila LGR2 receptor signaling inhibition | 380,000 tested, 0.35% active | HEK293 LGR2, CRE-luciferase, bursicon-stimulated, 4 h | inhibition, % at 9.99 µM | AID 720647;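 active means drop in luminescence signal, shown as inhibition above about 50% in the replicate tests, limit read from the data, passing the limit was not always enough; inconclusive means probably only some replicates passing the limit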;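 further: agonist challenge used bursicon conditioned medium at about half maximal strength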
# NCOA2 inhibitor: inhibits human steroid receptor coactivator 2; HEK293 GAL4-SRC2 luciferase reporter, luminescence; AID 651957; inhibition, % at 9 µM; 370,000 tested, 0.17% active; Q15596;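 active means inhibition above the mean inhibition of all tested compounds plus 3 SD, set per campaign, cut at about 52% in these data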
# Target sequence (Q15596 whole entry, looked up, the tested form may be a part): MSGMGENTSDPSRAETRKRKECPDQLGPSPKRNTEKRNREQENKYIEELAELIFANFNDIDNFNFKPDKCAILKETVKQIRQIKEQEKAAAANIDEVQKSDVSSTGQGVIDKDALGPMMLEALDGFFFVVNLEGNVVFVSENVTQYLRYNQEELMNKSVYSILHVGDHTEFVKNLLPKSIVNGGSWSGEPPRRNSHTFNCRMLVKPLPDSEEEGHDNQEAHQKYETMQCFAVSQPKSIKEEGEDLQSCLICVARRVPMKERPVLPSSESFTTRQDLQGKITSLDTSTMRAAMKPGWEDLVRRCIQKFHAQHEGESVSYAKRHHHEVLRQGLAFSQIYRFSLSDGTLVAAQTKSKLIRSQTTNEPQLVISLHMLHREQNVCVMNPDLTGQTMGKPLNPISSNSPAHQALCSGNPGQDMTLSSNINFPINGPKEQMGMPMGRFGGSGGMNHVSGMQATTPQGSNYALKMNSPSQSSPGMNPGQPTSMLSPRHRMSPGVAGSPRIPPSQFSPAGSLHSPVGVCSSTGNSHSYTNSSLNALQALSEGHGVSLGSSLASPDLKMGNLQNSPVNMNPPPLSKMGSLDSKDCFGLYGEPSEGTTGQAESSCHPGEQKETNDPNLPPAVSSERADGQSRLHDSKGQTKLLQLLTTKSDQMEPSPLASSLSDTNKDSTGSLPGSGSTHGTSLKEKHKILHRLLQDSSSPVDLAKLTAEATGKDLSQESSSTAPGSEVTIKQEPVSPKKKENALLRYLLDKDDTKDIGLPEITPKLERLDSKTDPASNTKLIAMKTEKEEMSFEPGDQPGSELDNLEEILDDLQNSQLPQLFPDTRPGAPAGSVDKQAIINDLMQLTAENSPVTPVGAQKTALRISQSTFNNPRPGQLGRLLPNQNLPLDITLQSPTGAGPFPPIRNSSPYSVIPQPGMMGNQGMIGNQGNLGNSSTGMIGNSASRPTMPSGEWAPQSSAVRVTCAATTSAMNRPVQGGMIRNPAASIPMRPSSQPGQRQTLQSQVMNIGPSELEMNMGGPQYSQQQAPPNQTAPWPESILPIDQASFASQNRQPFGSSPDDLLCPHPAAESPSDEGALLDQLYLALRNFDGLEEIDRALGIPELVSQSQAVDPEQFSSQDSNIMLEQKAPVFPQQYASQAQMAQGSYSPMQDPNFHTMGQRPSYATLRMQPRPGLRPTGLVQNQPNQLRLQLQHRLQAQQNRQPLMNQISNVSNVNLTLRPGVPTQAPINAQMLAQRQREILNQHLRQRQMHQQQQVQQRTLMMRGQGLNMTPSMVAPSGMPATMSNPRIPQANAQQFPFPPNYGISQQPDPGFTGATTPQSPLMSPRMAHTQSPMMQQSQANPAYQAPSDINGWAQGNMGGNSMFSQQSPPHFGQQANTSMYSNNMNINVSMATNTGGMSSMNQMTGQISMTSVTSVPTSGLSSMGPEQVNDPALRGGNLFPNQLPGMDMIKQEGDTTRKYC
# NR5A2 inv ag: NR5A2 inverse agonism in reporter assay. inhibition, % at 3.6 µM. 360,000 tested, 0.13% active. HEK293T StAR-luciferase reporter, LRH-1 transfected, 24 h. O00482;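 active means inhibition above the mean inhibition of all tested compounds plus 3 SD, cut at about 73% in these data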
# SRC1 inh: inhibitors of human steroid receptor coactivator 1 (SRC1) | HEK293 GAL4-SRC1 luciferase reporter, luminescence | inhibition, % at 3.6 µM | 360,000 tested, 0.12% active | AID 588354;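 active means inhibition above the campaign mean plus 3 SD, with each screening campaign given its own cutoff, cut at about 60% in these data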
# Numbers stand for hits; 0 = inactive; ? = inconclusive; - = not tested or not shown.
SMILES,SRC3 inh,LGR2 antag,NCOA2 inhibitor,NR5A2 inv ag,SRC1 inh
COCC(=O)N1CC2(C1)CN(C(=O)Nc1ccccc1F)[C@@H](CO)c1[nH]c3cc(OC)ccc3c12,-,0,-,-,-
Cc1ccc(S(=O)(=O)Nc2ccc3c(c2)C(=O)N([C@@H](C)CO)C[C@@H](C)[C@H](CN(C)Cc2ccncc2)OCCCC[C@@H](C)O3)cc1,-,0,-,-,-
Cc1ccc(N=C2C(=O)Nc3ccccc32)cc1,0,0,0,0,0
CC(=O)n1cc(N(C(=O)CCl)c2ccc(C)cc2)c2ccccc21,0,0,61,0,0
CCOC(=O)c1ccc(NC(=O)c2ccc(C)c(S(=O)(=O)N3CCOCC3)c2)cc1,0,-,0,80,0
COC1=CC(=O)c2c(ccc3ncnc(N)c23)C1=O,69,96,62,0,0
O=C(Nc1cccc(C(=O)O)c1)Nc1ccc2c(c1)OCO2,0,97,0,0,0
Cc1ccc(NC(=O)c2ccc3c(c2)OCCO3)cc1C,0,77,0,0,0
O=C(NC1=C(NC2CCS(=O)(=O)C2)C(=O)c2ccccc2C1=O)c1ccccc1 (centres undefined),0,78,0,0,0
NS(=O)(=O)c1ccc(Sc2ccccn2)c([N+](=O)[O-])c1,0,0,0,0,0
Cc1ccccc1-c1ccc([C@@H]2[C@H](CO)N3C(=O)CN(C(=O)c4ccncc4)C[C@@H]23)cc1,-,0,-,-,-
Cc1cccc(/C=C(\c2nc3ccccc3[nH]2)S(=O)(=O)c2ccccc2)c1,0,?,64,0,0
O=C(C[n+]1ccccc1)c1ccc(-c2ccccc2)cc1,0,0,0,0,0
C[C@H](CO)N1C[C@H](C)[C@H](CN(C)C)Oc2c(NS(=O)(=O)c3cccs3)cccc2C1=O,-,0,-,-,-
CC(C)Nc1ccc(Nc2ccnc3cc4ccccc4cc23)cc1,0,74,0,0,0
COc1ccc(-c2cc3nc[nH]c(=O)c3s2)cc1,0,-,0,0,0
CCc1ccc(C(=O)Nc2nc3ccccc3[nH]2)cc1,0,92,68,0,0
COc1cccc(-c2ccc([C@H]3[C@@H](CO)N(C(=O)c4ccccn4)[C@H]3C#N)cc2)c1,-,66,-,-,-
COc1cccc(NC(=O)N(C)C[C@H]2OCc3cnnn3CCCC(=O)N([C@@H](C)CO)C[C@H]2C)c1,-,0,-,-,-
COc1ccc([N+](=O)[O-])c(S(=O)(=O)c2ccc(Cl)cc2)n1,0,97,0,0,0
CCOC(=O)c1c(C)nn(-c2ccc(NC(=O)c3c(C)noc3C)cc2)c1C,0,0,54,0,0
CC(C)(CCl)C(=O)Nc1ccc(OC(F)(F)F)cc1,0,0,0,0,0
O=C(Nc1ccc2c(c1)OCCO2)c1ccccn1,0,77,0,0,0
CCCNC(=O)COC(=O)c1ccccc1C(=O)c1ccc(Cl)c([N+](=O)[O-])c1,0,106,0,0,0
COc1ccc2sc(NC(=O)c3ccco3)nc2c1,0,75,0,0,0
SMILES,SRC3 inh,LGR2 antag,NCOA2 inhibitor,NR5A2 inv ag,SRC1 inh
Cc1ccc(-c2nc3ccc([N+](=O)[O-])cc3[nH]2)cc1,0,54,0,0,0
Cc1noc(C)c1NC(=O)Nc1ccc2c(c1)C(=O)N([C@@H](C)CO)C[C@H](C)[C@@H](CN(C)C(=O)Nc1cccc3ccccc13)O2,-,0,-,-,-
COc1cccc(NC(=O)Nc2nc(-c3ccc(OC)c(OC)c3)cs2)c1,72,?,75,0,71
COCCCN=C1NN=C(c2cc(C)n(-c3ccccc3F)c2C)CS1,0,0,0,0,0
O=C(N[C@@H]1CC[C@@H](CCNC(=O)c2cnccn2)O[C@@H]1CO)c1ccc2c(c1)OCO2,-,0,-,-,-
Nc1ccc(N=Nc2ccccc2O)c(N)c1,0,0,0,0,0
CNC[C@H]1OCCCC[C@H](C)Oc2ccc(N(C)C)cc2C(=O)N([C@H](C)CO)C[C@@H]1C,-,0,-,-,-
COc1ccc(S(=O)(=O)Nc2ccc3c(c2)C(=O)N([C@@H](C)CO)C[C@H](C)[C@@H](CN(C)S(=O)(=O)c2ccccc2)OCCCC[C@@H](C)O3)cc1,-,0,-,-,-
Nc1cc2ccncc2c2ccccc12,0,0,0,0,67
Cn1cnc(S(=O)(=O)N2CC[C@@H]3[C@@H](CO)Nc4ccc(-c5ccccc5)cc4[C@@H]32)c1,-,0,-,-,-
COc1ccc(CNC(=O)C(c2ccncc2)N(C(=O)Cc2cccs2)c2ccccc2)cc1 (centres undefined),0,0,0,0,0
CCCOc1ccc(F)cc1-c1cc(C(=O)Nc2cc(OC)c(OC)c(OC)c2)[nH]n1,0,51,0,0,0
CC(=NNC(=S)Nc1ccccc1)c1ccccn1,0,0,0,81,0
C=CCn1c(-c2ccc(OC)cc2)csc1=Nc1c(C)n(C)n(-c2ccccc2)c1=O,0,-,0,0,0
COc1cccc(NC(=O)c2ccccc2)c1,0,0,0,0,0
CN(C)CC(=O)N[C@@H]1CC[C@@H](CCNC(=O)Nc2ccc(C(F)(F)F)cc2)O[C@@H]1CO,-,0,-,-,-
CC(C)CCCCCCCCCCCCC(=O)NCC(=O)NC1C(C)OC(Nc2ncnc3nc[nH]c23)C(O)C1O (centres undefined),91,-,0,88,87
O=[N+]([O-])c1cc(S(=O)(=O)NCCN2CCOCC2)ccc1Sc1nnnn1-c1ccccc1,0,-,0,0,0
C[C@@H]1CN([C@H](C)CO)C(=O)c2c(c3ccccc3n2C)-c2ccccc2CO[C@@H]1CN(C)S(=O)(=O)c1ccc(C(F)(F)F)cc1,-,53,-,-,-
C/C(=N\Nc1cccc2cccnc12)c1ccccc1O,0,0,0,0,0
CC1Cc2cc(-c3csc(NC(=O)Cc4cccs4)n3)ccc2N1S(C)(=O)=O (centres undefined),64,-,0,0,0
COCCn1c(C)cc(C2=NNC(=Nc3ccccc3F)SC2)c1C,85,-,84,87,84
CCC(=O)N1C[C@@H](C)[C@H](OC)CN(C)C(=O)c2ccc(NC(=O)c3ccno3)cc2OC[C@@H]1C,-,0,-,-,-
C[C@H](CO)N1C[C@H](C)[C@H](CN(C)Cc2ccncc2)Oc2cc(-c3ccccc3)ccc2S1(=O)=O,-,0,-,-,-
COc1ccc(-c2cc3c(nn2)-c2ccccc2C3=O)cc1,0,94,0,0,0
SMILES,SRC3 inh,LGR2 antag,NCOA2 inhibitor,NR5A2 inv ag,SRC1 inh
CCc1ccc2oc(-c3ccc(OC)cc3)cc(=Nc3cccc(C(=O)O)c3)c2c1,0,84,0,0,0
COc1ccc2nc(NC(=S)NC(=O)c3ccco3)sc2c1,0,0,0,0,0
COc1ccccc1-c1cn(CC[C@H]2CC[C@@H](NC(=O)c3cnccn3)[C@H](CO)O2)nn1,-,0,-,-,-
C[C@H]1CN([C@@H](C)CO)C(=O)c2cc(C#CC3(O)CCCC3)cnc2O[C@@H]1CN(C)C(=O)C1CC1,-,0,-,-,-
NC(=S)NN=Cc1nccc2c(C(F)(F)F)cccc12,91,0,0,93,87
N#CC(C#N)=C1C=CC=CN1/C(=C\c1ccco1)C(=O)c1ccc(Cl)cc1,0,105,0,0,0
O=C1c2cccc(NCCCNCCO)c2C(=O)c2cccc(NCCCNCCO)c21,0,12,0,0,0
C[C@@H]1CN([C@H](C)CO)C(=O)Cc2cc(NC(=O)Nc3ccc(F)cc3)ccc2O[C@H]1CN(C)C(=O)NC1CCCCC1,-,0,-,-,-
CCCNC(=O)N1CC(=O)N2[C@@H](CO)[C@H](c3ccc(C#Cc4cccc(F)c4)cc3)[C@@H]2C1,-,0,-,-,-
N#C[C@H]1[C@@H](c2ccc(C3=CCCCC3)cc2)[C@H](CO)N1C(=O)c1ccccn1,-,88,-,-,-
CCC(=O)Nc1ccc(/C=C(\C(C)=O)C(=O)c2ccccc2)cc1,0,52,0,0,0
